# Data as given in PubChem BioAssay AID463165 (Johns Hopkins Ion Channel Center, 2010).
# The whole screen tested about 310,000 compounds, of which about 1,400 (0.45%) were called active.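 Rule for the calls: active = B-score, a plate-corrected calcium signal, over three deviations above library mean, with baseline fluorescence within five deviations of library mean; inactive = the rest.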 Only a selection was taken, and actives are over-represented in it overall.
# Biological target: Regulator of G-protein signaling 4 (Homo sapiens) (UniProt P49798)
# Sequence (P49798 whole entry, looked up): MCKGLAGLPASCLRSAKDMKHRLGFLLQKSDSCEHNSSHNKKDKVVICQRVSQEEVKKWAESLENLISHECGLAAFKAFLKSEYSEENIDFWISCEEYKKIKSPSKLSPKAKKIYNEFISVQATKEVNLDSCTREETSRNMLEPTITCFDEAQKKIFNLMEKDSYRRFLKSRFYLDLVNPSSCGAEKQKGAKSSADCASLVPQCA
# Assay: blockers of RGS4 function in M3R calcium signaling – cell-based, HEK293 M3R inducible RGS4, calcium flux, primary screen (AID 463165);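 note: RGS4 expression induced by doxycycline in cells with stable M3 receptor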;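 for B-score: B-score is computed from the integrated fluorescence ratio over baseline after carbachol; higher B-score means a larger calcium signal and so more RGS4 inhibition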
# Details: Fluo-4 calcium flux, at 10 µM, triggered by carbachol at its EC20; stronger effect = higher value
row,SMILES,B-score
1,CCC(C)c1ccc(O)c(/C=N/O)c1 (stereo unspecified),inactive
2,Oc1ccc(-c2[nH]ncc2-c2nc3ccccc3s2)c(O)c1,5.08 (active)
3,CNCC(O)c1ccc(O)c(O)c1 (stereo unspecified),6 (active)
4,O=C(NCc1ccc(F)cc1)C1CCC(CNc2c(N3CCOCC3)c(=O)c2=O)CC1 (stereo unspecified),inactive
5,O=C(Nc1ccc(F)cc1)N1CCCC(c2nc3c(nnn3Cc3ccccc3Cl)c(=O)[nH]2)C1 (stereo unspecified),inactive
6,NC(=O)C1CCN(CC(O)CSc2ccc(F)cc2)CC1 (stereo unspecified),inactive
7,COC(=O)NNC(=O)C1CCC(C)CC1 (stereo unspecified),inactive
8,CC(=O)c1ccc2c(c1)c1ccccc1n2CC(C)C,inactive
9,CCCCN1C(=O)C(C)=C(C)C1OCCc1ccc(OC)c(OC)c1 (stereo unspecified),inactive
10,CCOC(=O)c1ccc(NC(=O)c2cccnc2)cc1,inactive
11,CC(C)c1ccc(/C=C2\NC(=O)NC2=O)cc1,inactive
12,COc1ccc(Oc2cn[nH]c2-c2ccc(OC)cc2O)cc1,inactive
13,CC(C)(C)OC(=O)CNC(=O)c1[nH]cnc1C(=O)N[C@@H](Cc1ccccc1)C(=O)OCc1ccccc1,inactive
14,COc1ccc(/C=C/C(=O)c2ccc(OC)cc2O)cc1,6.02 (active)
15,CC(=O)NCCC(=O)Nc1nc(-c2ccc3c(c2)OCCO3)cs1,inactive
16,Cc1cc(N2CCOCC2)nc(-c2ccc(Br)cc2)n1,inactive
17,O=C(O)C1C2C=CC(O2)C1C(=O)NCCc1cccc(Cl)c1 (stereo unspecified),inactive
18,CC(=O)Nc1cccc(-c2nc3ccccc3s2)c1C,inactive
19,Cc1ccccc1CN1CCC(C(=O)Nc2ccc(Oc3cccnc3)cc2)CC1,inactive
20,[O-][n+]1ccc(OCc2ccccc2)cc1,inactive
21,COc1ccc(Nc2ccc([N+](=O)[O-])cn2)cn1,inactive

row,SMILES,B-score
1,Cc1ccc(CSCC2Nc3ccc(C(=O)N4CCN(c5ccc(F)cc5)CC4)cc3NC2=O)cc1 (stereo unspecified),inactive
2,CC(=O)Nc1ccc(S(=O)(=O)Nc2cccc(NC(=O)C(C)(C)C)c2)cc1,inactive
3,Nc1ccccc1SCc1cc([N+](=O)[O-])cc2c1OCOC2,inactive
4,CC(OC(=O)CCc1nc(=O)c2ccccc2n1C)C(=O)NCc1ccc2c(c1)OCO2 (stereo unspecified),inactive
5,CCOC(=O)c1c(NC(C)=O)sc2c(O)c(Br)ccc12,inactive
6,CCOc1ccccc1NC(=O)Cc1cccs1,inactive
7,Oc1ccc(Br)cc1/C=N/Nc1ccccn1,inactive
8,C=CCSc1nc(N)cc(=O)[nH]1,inactive
9,Cc1ccc2nc(-c3ccc(NC(=O)CN(C)S(=O)(=O)c4ccccc4)cc3)sc2c1,inactive
10,COC(=O)C1CCN(C(=O)c2cc(=O)[nH]c3ccccc23)CC1,5.3 (active)
11,COc1ccc(C)cc1NC(=O)CSc1nnc2ccc(-c3ccccn3)nn12,inactive
12,COc1cccc(Nc2nc(N)c([N+](=O)[O-])c(NCc3ccco3)n2)c1,inactive
13,O=[N+]([O-])c1cc(Cl)cc(/C=N/NC(=S)Nc2cc(S(=O)(=O)N3CCOCC3)ccc2Cl)c1O,6.74 (active)
14,Cc1ccc(N(C(=O)c2ccc(CN3CCOCC3)o2)C(C(=O)NCCC(C)C)c2cccs2)c(C)c1 (stereo unspecified),inactive
15,C=CCOc1ccc(/C=C2/C(=O)ON=C2C)cc1OCC,9.13 (active)
16,CN=C(NC#N)NCCSCc1nc[nH]c1C,inactive
17,O=C(OCc1ccc([N+](=O)[O-])cc1)C1CC(=O)N(Cc2ccccc2Cl)C1 (stereo unspecified),inactive
18,Cc1cccc(C)c1-n1c(C)cc(/C=C2\C(=O)NN(c3ccccc3)C2=O)c1C,inactive
19,O=C(/C=C/c1ccc(Cl)c([N+](=O)[O-])c1)c1cccnc1,11 (active)
20,CC(=O)c1nn(-c2cccc(C(F)(F)F)c2)c(=O)[nH]c1=O,inactive
21,CCc1ccc(C2C(C#N)=C(N)N(N(C)C)C3=C2C(=O)CCC3)s1 (stereo unspecified),inactive

row,SMILES,B-score
1,Cc1ccc(/C=C2\CCn3c2nc2cc(C(=O)O)ccc2c3=O)c(C)c1,6.23 (active)
2,Cc1ccc(NC(=O)OCc2cncs2)cc1,inactive
3,CCc1nnc(NS(=O)(=O)c2ccc(NC(=S)NC(=O)/C=C/c3cccs3)cc2)s1,inactive
4,COC(=O)c1sccc1NN1C(=O)c2ccccc2C1=O,inactive
5,O=C(CN1C(=O)NC2(CCCCCC2)C1=O)NCc1cccs1,inactive
6,O=C(Nc1ccccc1Cl)c1ccccc1S(=O)(=O)c1ccccc1[N+](=O)[O-],inactive
7,CCCCN1C(=S)NC[C@@H]1C(C)CC (stereo partly specified),inactive
8,C(=N\N1CCN(c2ccccn2)CC1)/C1=C(N2CCOCC2)C(=C/c2ccccc2)/CC1,inactive
9,Cc1cc(C)c2nc(-c3ccco3)cc(C(=O)O)c2c1,inactive
10,COCCNC(=O)C(OC(=O)c1cccs1)c1ccc(F)cc1 (stereo unspecified),inactive
11,O=C(O)c1ccc2c(=O)n3c(nc2c1)/C(=C/c1ccc(OC(F)F)cc1OC(F)F)CC3,inactive
12,Cc1nccn1CC(=O)N/N=C/c1ccc(O)c(O)c1,inactive
13,CN(c1ccccc1)S(=O)(=O)c1cc(C(=O)Nc2nc3ccccc3[nH]2)ccc1Cl,inactive
14,O=C(/C=C/c1ccc(Cl)cc1Cl)c1cccnc1,inactive
15,CCCCCN(C(=O)CCC(=O)OCC(=O)NC1CCC(C)CC1)c1c(N)n(CCCC)c(=O)[nH]c1=O (stereo unspecified),inactive
16,O=C1Nc2ccc(Br)cc2/C1=N/N=C/C1=C(N2CCOCC2)C(=C\c2ccccc2)/CC1,13.1 (active)
17,Oc1c(Cl)cc(Cl)cc1/C=N/c1ncn[nH]1,inactive
18,Cc1c(NC(=O)c2coc(=O)c(Br)c2)c(=O)n(-c2ccccc2)n1C,8.99 (active)
19,O=C(CN1CCCCCC1)Nc1ccc(Cl)cc1F,inactive
20,O=C(CCN1CCc2ccccc2C(O)(c2ccccc2)C1)c1ccc2c(c1)OCCO2 (stereo unspecified),8.45 (active)
21,Oc1ccc(/C=N/Nc2ccc(C(F)(F)F)cn2)cc1O,9.02 (active)

row,SMILES,B-score
1,OCCCC1CCCCN1Cc1nc(Cc2ccccc2Cl)no1 (stereo unspecified),inactive
2,C#CCOc1ccc(/C=C2/C(=O)NN(c3ccccc3)C2=O)cc1OC,7.25 (active)
3,CC(C)CN(C(=O)CN1CCN(S(=O)(=O)c2ccccc2)CC1)c1c(N)n(CC(C)C)c(=O)[nH]c1=O,inactive
4,Nc1ccccc1/C=N\N=C/c1ccccc1N,inactive
5,COc1ccc(OCc2cn3c(C)cc(C)nc3n2)cc1,inactive
6,C=CCNC(=O)CCCC(=O)NCC=C,inactive
7,Cc1ccc(-n2[nH]c(C)c(/C=N/NC(=O)c3cccc([N+](=O)[O-])c3)c2=O)cc1C,inactive
8,FC(F)(F)c1ccc(-n2cn[nH]c2=S)cc1,inactive
9,COc1cc(/C=C2/C(=O)ON=C2C)ccc1OCc1cccc(F)c1,inactive
10,CCCN(CCc1ccccc1)C1CCc2c(O)cccc2C1 (stereo unspecified),inactive
11,CC(C)c1cc(C(=O)N/N=C/C(Br)=C/c2ccccc2)n[nH]1,inactive
12,O=C(/C=C/c1ccc(Cl)c([N+](=O)[O-])c1)c1ccc(O)cc1,6.92 (active)
13,O=C(Nc1ccc(Cl)cc1)OCc1cc(-c2ccccc2)on1,6.27 (active)
14,COc1ccc(-c2cc(C(=O)N/N=C/c3cccnc3)c3ccccc3n2)c(OC)c1,inactive
15,O=C(O)C1C2CC2CN1C(=O)c1ccc(Cl)cc1Cl (stereo unspecified),inactive
16,CC(C)Cc1nc(Nc2ccc(S(=O)(=O)N3CCCC3)cc2)c2nnn(Cc3ccccc3)c2n1,4.81 (active)
17,Cn1c(N2CCOCC2)c(C=O)c2ccccc21,inactive
18,C#CCOc1ccccc1/C=C1/C(=O)ON=C1C,inactive
